Screening results: PubChem BioAssay, National Center for Advancing Translational Sciences (NCATS)
Pf Dd2 growth – qHTS Primary assay for Inhibitors of Plasmodium falciparum Dd2 growth in vitro; P. falciparum Dd2 growth, SYBR Green, 72 h; Potency, µM (highest dose often 28.9 µM), for the others: at the top dose activity, negative = inhibition, usual class: inhibitors; 4.3% of 120,000 active; active = well fitted inhibition curve with a large enough effect;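 also: plate controls were DMSO vehicle for no effect and reference drug for full effect; nearly all actives have a fitted effect of over 65% in size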
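Readout: SYBR Green fluorescence, 485 nm excitation, 535 nm emission, after ~16 h lysis at 37C. Before that, Dd2-infected red cells (2.5% hematocrit) grew 72 h with compound, 29 uM top final concentration.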
Starred values were filed as active, the others as inactive; i = inactive; [ ] = another dose, or the depositor's remark. Many of the other results were omitted from the sample, so hits are more common in it than they were. Potency is read from the fitted curve at half-maximal effect.

SMILES	Pf Dd2 growth
COc1cc(C2c3c(-c4cc(C)ccc4O)n[nH]c3C(=O)N2Cc2cccnc2)cc(OC)c1OC (stereo unspecified)	-7.8%
Cc1cccc(-c2ccc3c(c2)C(=O)N2CC[C@H](N)[C@H]2C(=O)N3)c1C	-7.7%[44.1 µM]
CC1=C[C@@H](CNC(=O)C(C)(C)C)[C@H](C(C)C)C[C@H]1Cc1nnc(-c2ccncc2)o1	-9.9%[44.1 µM]
COc1ccc(S(=O)(=O)N2C[C@@H](F)C[C@H]2C(=O)N2CCOCC2)cc1OC	7.8%
Cc1ccc(C)c(NC(=O)N2C[C@@H](F)C[C@H]2C(=O)N2CCc3ccccc3C2)c1	19.3%
COc1ccc(CCNC(=O)CCCn2c(=O)c3ccccc3n(CC(=O)Nc3cccc(C)c3)c2=O)cc1OC	10µM*
Cc1cc(F)ccc1C(=O)N1CCn2nc(Cc3ccccc3)cc2C1	-0.7%
CCN1C(=O)CCc2cc(NC(=O)NC3CCCC3)ccc21	i
CCNC(=O)c1ccc(-c2cc(NC3CCCC3)nc3[nH]ccc23)nc1	10µM*
O=C1NCC2(CCCN(C(=O)c3cnc4c(O)cccn4c3=O)C2)O1 (stereo unspecified)	-16.2%
CCOC(=O)c1ccc(NC(=O)C(CC)Sc2nncn3c2cc2oc(C)cc23)cc1 (stereo unspecified)	10µM*
CCN1CCC(N2CCCC(N3CCN(c4ccccc4OC)CC3)C2)CC1 (stereo unspecified)	i
Cc1ccc(C)c(Cn2c3ccccc3c3cnn(CC(=O)N4CCCCC4)c(=O)c32)c1	31.9%
O=C(NCCc1ccc(Cl)cc1)c1ccc(Cn2c(=O)[nH]c3ccccc3c2=O)cc1	-19.4%
CC1CCN(C(=O)CSc2n[nH]c(-c3ccc(F)cc3)n2)CC1	-2.9%
O=C(C1CCCC1)N1Cc2ccccc2CC2(CCN(CC3CCOCC3)C2)C1 (stereo unspecified)	7.08µM*
CN1[C@@H](CCC(=O)NCc2cccnc2)CNC(=O)[C@@H]2[C@H]1CCN2Cc1ccc(O)cc1	21.6%
O=C1NCC2(CCN(Cc3cccnc3)CC2)Oc2ccccc21	12.9%
Cc1nn(C)c2nc(N3C[C@@H]4CCN(C)[C@@H]4C3)sc12	-2.3%
CC(C)c1ccc(Nc2c(-c3ccccc3O)nc3cnccn23)cc1	3.55µM*
CC1CCN(c2ccc(CNC(=O)C3CCCN(S(C)(=O)=O)CCC(=O)NCC3)cc2)CC1 (stereo unspecified)	i
O=C(Nc1ccccc1F)N1CCC2(CCCN(C3CCCCC3)C2=O)C1 (stereo unspecified)	-11.9%
CCN(CC)CCCNC(=O)c1ccc2c(c1)sc1nc(-c3ccc(C)cc3)cn12	1.26µM*
CCOc1ccc(C(=O)N2CCC(Cc3nc(-c4ccc(OC)cc4)no3)CC2)cc1OCC	8.91µM*
CC(=O)Nc1ccc(CN2C(=O)OC3(CCN(C(=O)c4ccnn4C)CC3)C2(C)c2ccccc2)cc1 (stereo unspecified)	i
SMILES	Pf Dd2 growth
CCCCCn1c(=O)[nH]c2cc(C(=O)N3CCN(c4ccccc4F)CC3)ccc2c1=O	-12.6%
O=C(NCc1n[nH]c2c1CCC2)c1coc(COc2cccc(F)c2F)n1	-25.3%
O=C(Nc1cccc(-c2ccc(F)cc2)c1)C1CCCN1C(=O)c1ccncc1 (stereo unspecified)	-9.1%
Cc1ccccc1-c1cnc2[nH]cc(CC(=O)N3CCOCC3)c2c1	17.4%[44.1 µM]
CCCCNC(=O)c1cn(C)c2ccc(S(=O)(=O)N3CCCC3)cc2c1=O	-4.7%
COc1ccc(CCC(=O)N2CCC(c3nc(C4CCOCC4)no3)CC2)cc1	-7.7%
Cn1ncc2c(C(=O)NCC3CC3)cc(-c3cccnc3)nc21	12.6µM*
CCOc1ccc(NC(=O)N2CCc3cc(OC)c(OC)cc3C2CNC(=O)CC(C)C)cc1 (stereo unspecified)	i
CCn1ncc(N2CCC(NC(=O)c3ccc(OC)cc3)CC2)cc1=O	-14.3%
O=C(c1c[nH]c2ccccc12)N1CCC(Cc2nncn2CC2CC2)C1 (stereo unspecified)	-9.1%
CCc1nccc(CN2CCCC(CC3CC3)(C(=O)O)C2)n1 (stereo unspecified)	-7.9%
COCCN[C@@H]1C[C@@H]2c3[nH]c4ccccc4c3C[C@@H](C(=O)OC)N2[C@H](c2cccc(OC)c2)C1	5.01µM*
Cn1cnc(S(=O)(=O)N2CCCN(C(=O)c3ccncc3)CCNC(=O)CC2c2ccccc2)c1 (stereo unspecified)	-0.6%
CCC1Oc2ccc(NC(=O)c3cccc(F)c3)cc2CN(Cc2ccccc2F)C1=O (stereo unspecified)	-5.6%
Cc1cn2nc(C(=O)NC3CCCC3)cc2c(N2CCCC2)n1	i
OC(c1ccc2c(c1)CCO2)c1nc(Nc2cccc(C(F)(F)F)c2)n[nH]1 (stereo unspecified)	i
CC(=O)c1cccc(NC(=O)CN2C(=O)NC3(CCCCC3)C2=O)c1	0.6%
O=C(NCCCN1CCCC1)c1cn2ccnc(-c3ccccc3)c2n1	-15.9%
CC1=C(c2ccc(F)cc2)S(=O)(=O)N=C1N1CCC(C(=O)NCCc2ccccc2)CC1	i
c1ccc(C2=NOC3(CCN(Cc4cccc5ccccc45)CC3)C2)cc1	-20.7%
Cc1noc(C)c1[S+](=O)([O-])N1CCCC2(C1)C(=NC1CCCCC1)NC(=O)N2c1cccnc1 (stereo unspecified)	i
CCc1ccc(OCCCSc2nc(-c3ccc(C(C)(C)C)cc3)nc3cc(=O)[nH]n23)cc1	11.2µM*
CC(=O)N1CC2(Cc3ccccc31)CN(C(=O)c1ccc(Cl)cc1)C2	-18.6%
CC(C)(Oc1ccc(Cl)cc1)C(=O)Nc1cccc(-c2cn3cccnc3n2)c1	11.2µM*
COCCN1C(=O)c2ccccc2C(C(=O)Nc2nncs2)C12CCCCC2 (stereo unspecified)	-21.1%
SMILES	Pf Dd2 growth
CCCC(=O)NC1CCN(C(=O)N2CC3CC(C2)[C@H]2CCCC(=O)N2C3)CC1 (stereo partly specified)	i
CC(C)CN1C(=O)c2cccn2CC1C(=O)NCC1CCN(Cc2ccc(F)cc2)CC1 (stereo unspecified)	-6.8%
CN(C)c1ccc(-c2nnc([C@H]3CCN(C(=O)CCC(=O)O)C3)o2)cc1	-28.8%[44.1 µM]
CC(C)CC(=O)N[C@H](C)c1c(-c2ccc(F)cc2)noc1C(=O)O	-10.4%[44.1 µM]
CCCN1C(=O)c2[nH]nc(-c3ccc(OC)cc3)c2C1c1ccccn1 (stereo unspecified)	-18.6%
O=C([C@@H]1C[C@H](F)CN1C(=O)NCc1ccc(OC(F)(F)F)cc1)N1CCCCC1	12.3%
COc1ccccc1N1CCN(C(=O)c2ccc3c(c2)N(Cc2ccccc2)C(=O)c2ccccc2S3(=O)=O)CC1	7.08µM*
COc1cc(CN2CCc3nc(N(C)C)[nH]c(=O)c3CC2)cc(OC)c1OC	-9.3%[5.79 µM]
Cc1ccccc1Cn1nnc2c(=O)[nH]c(C3CCCN(C(=O)c4ccc(C(C)(C)C)cc4)C3)nc21 (stereo unspecified)	8.91µM*
COc1ccc(Nc2ncc(-c3ccccc3OC)c3c2OCC3)cc1	i
CC1(C)CN(C(=O)c2csc(Cc3ccccc3)n2)CC1(C)O (stereo unspecified)	6.0%
Cc1ccc(Nc2c(-c3cccc(Cl)c3)nc3cccc(C)n23)cc1	i
COc1cc(CN2CCN(Cc3ccc(-n4cccn4)cc3C)CC2CCO)cc(OC)c1 (stereo unspecified)	-10.8%
Cc1cc(NC(=O)CSc2nc3c([nH]c4ccccc43)c(=O)n2-c2ccccc2)no1	-25.8%
